High-throughput results deposited in PubChem by several laboratories.
SRC3 inh = inhibits human SRC3 coactivator; Q9Y6Q9; HEK293 GAL4-SRC3 luciferase reporter, luminescence; inhibition, % at 3.6 µM; hit rate 0.17% among 360,000;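 active = inhibition above a per-campaign cutoff, the mean of all compounds plus 3 SD, cut at about 60% in these data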;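 also: 0% = DMSO-treated cells and 100% = gossypol-treated cells at 36 µM; higher means less SRC3-driven luciferase light from the GAL4 reporter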
Target sequence (Q9Y6Q9 whole entry, looked up, the tested form may be a part): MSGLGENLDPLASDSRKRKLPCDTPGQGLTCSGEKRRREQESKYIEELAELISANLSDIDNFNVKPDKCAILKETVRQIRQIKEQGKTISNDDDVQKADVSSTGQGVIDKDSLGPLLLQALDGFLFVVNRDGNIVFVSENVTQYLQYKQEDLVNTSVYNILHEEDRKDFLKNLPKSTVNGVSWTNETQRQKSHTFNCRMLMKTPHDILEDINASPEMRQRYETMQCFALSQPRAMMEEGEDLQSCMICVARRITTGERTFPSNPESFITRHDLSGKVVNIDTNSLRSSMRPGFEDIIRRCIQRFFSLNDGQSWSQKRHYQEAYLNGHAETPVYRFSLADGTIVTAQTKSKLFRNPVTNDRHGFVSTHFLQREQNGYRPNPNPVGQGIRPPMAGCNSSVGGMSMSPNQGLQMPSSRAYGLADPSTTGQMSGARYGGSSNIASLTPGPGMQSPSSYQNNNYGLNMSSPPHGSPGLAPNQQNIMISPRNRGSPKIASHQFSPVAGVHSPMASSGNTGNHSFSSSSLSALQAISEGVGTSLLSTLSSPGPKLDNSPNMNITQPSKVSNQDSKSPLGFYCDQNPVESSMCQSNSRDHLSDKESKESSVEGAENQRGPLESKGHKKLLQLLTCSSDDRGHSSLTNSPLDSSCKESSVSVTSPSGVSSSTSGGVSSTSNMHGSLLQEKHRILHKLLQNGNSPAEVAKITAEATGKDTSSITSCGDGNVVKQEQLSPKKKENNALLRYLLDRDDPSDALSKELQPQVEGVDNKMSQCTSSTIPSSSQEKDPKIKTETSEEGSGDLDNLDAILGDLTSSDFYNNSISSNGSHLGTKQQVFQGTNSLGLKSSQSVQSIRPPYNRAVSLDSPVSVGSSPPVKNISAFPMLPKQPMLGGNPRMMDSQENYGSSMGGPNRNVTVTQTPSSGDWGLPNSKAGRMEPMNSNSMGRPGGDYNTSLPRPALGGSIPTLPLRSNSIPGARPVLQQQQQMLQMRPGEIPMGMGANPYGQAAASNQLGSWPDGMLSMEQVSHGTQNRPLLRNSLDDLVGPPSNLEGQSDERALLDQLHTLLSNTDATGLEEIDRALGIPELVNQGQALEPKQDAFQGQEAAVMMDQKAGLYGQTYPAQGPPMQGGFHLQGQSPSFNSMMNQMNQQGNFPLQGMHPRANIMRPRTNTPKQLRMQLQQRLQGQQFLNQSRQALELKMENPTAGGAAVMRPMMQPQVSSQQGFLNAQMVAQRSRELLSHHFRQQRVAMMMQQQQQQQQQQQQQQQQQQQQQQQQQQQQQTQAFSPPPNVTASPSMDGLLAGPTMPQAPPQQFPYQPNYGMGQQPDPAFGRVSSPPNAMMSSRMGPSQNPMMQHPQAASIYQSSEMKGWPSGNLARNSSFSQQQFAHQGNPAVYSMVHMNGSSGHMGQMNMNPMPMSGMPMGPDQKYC
NR5A2 inv ag = suppresses constitutive activity of human LRH-1; HEK293T StAR-luciferase reporter, LRH-1 transfected, 24 h; inhibition, % at 3.6 µM; hit rate 0.13% among 360,000; AID 602396;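 active = inhibition above the mean inhibition of all tested compounds plus 3 SD, cut at about 73% in these data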;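 also: 0% = DMSO wells and 100% = reporter-only cells lacking LRH-1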
Gli-Sufu block = Gli-Sufu pathway antagonism; hit rate 0.74% among 340,000; inhibition, % at 5 µM; Sufu-KO-LIGHT fibroblasts, Gli luciferase reporter luminescence; AID 588413;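 active = inhibition above about 55%, limit read from the data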;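 also: 0% = DMSO-treated cells and 100% = wells with medium but no cells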
SRC1 inh = human NCOA1 inhibition | HEK293 GAL4-SRC1 luciferase reporter, luminescence | inhibition, % at 3.6 µM | hit rate 0.12% among 360,000 | AID 588354;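 active = inhibition above the campaign mean plus 3 SD, with each screening campaign given its own cutoff, cut at about 60% in these data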;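 also: 0% = DMSO treated cells and 100% = gossypol at 36 µM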
Shn3 3UTR inh = Schnurri-3 reporter inhibition in Clone20 osteoblasts; Clone20 osteoblast Shn3 3'UTR firefly luciferase, 24 h; inhibition, % at 12.5 µM; hit rate 0.52% among 360,000;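 active = mean inhibition of at least 75% with every replicate also reaching 75%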;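 also: 0% = median of neutral control wells and 100% = pilot-screen positive control compound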
NCOA2 inhibitor = inhibits human steroid receptor coactivator 2 | hit rate 0.17% among 370,000 | Q15596 | inhibition, % at 9 µM | HEK293 GAL4-SRC2 luciferase reporter, luminescence | AID 651957;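 active = inhibition above the mean inhibition of all tested compounds plus 3 SD, set per campaign, cut at about 52% in these data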;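 also: 0% = DMSO treated cells and 100% = cells given Gossypol at 36 µM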
Starred values were filed as active, the others as inactive; ? = inconclusive; / = no result given. The list is not random: actives were taken first. Their share in the collection is about 1.1%.

SMILES	SRC3 inh	NR5A2 inv ag	Gli-Sufu block	SRC1 inh	Shn3 3UTR inh	NCOA2 inhibitor
COc1ccc2c(c1)CCCN2C(=O)C1CCCN(S(=O)(=O)c2ccc(C)c(C)c2)C1 (stereo unspecified)	/	/	/	/	/	6
C[C@@H]1ON(C)[C@H]2C[C@H]3c4[nH]c5c(-c6ccc7c(c6)OCO7)cccc5c4CCN3C[C@@H]12	/	/	/	/	/	-31
COC(=O)C[C@H]1CC[C@@H]2[C@@H](COc3ccc(NC(=O)c4ccno4)cc3C(=O)N2C)O1	/	/	/	/	/	19
CN(C)CCOc1ccc2c(c1)C(=O)C(=Cc1ncc([N+](=O)[O-])n1C)C2	55	82*	/	30	51	17
O=C1c2ccccc2C(=O)c2c1oc(C(F)(F)F)c2C(=O)c1ccccc1	31	28	-11	-9	91*	3
CC(C)C(NS(=O)(=O)c1cccc2nsnc12)C(=O)Nc1nccs1 (stereo unspecified)	-1	-1	-2	4	4	6
O=c1[nH]c(=O)n(C2CC(O)C(CO)O2)cc1Br (stereo unspecified)	20	-120	-20	23	-14	-62
O=C(NC1CCCCN(Cc2cccc(C(F)(F)F)c2)C1=O)c1ccc(F)c(F)c1 (stereo unspecified)	/	/	/	/	/	-2
O=C1C(Nc2ccccc2)=C/C(=N/S(=O)(=O)c2cccs2)c2ccccc21	87*	79*	35	85*	97*	/
C[C@@H]1C[C@H]2O[C@@H]2/C=C\C=C\C(=O)Cc2cc(O)cc(O)c2C(=O)O1	/	/	/	/	/	55*
Cc1c(CC(=O)NCCC(=O)O)c(=O)oc2cc3oc4c(c3cc12)CCCC4	-6	-4	7	-6	6	6
COc1cc(/C=C/c2cccc[n+]2C)ccc1OCC(=O)Nc1ccccc1C	6	7	3	-2	-25	-22
Cc1ccc(/C=C2\C(=O)ON=C2c2ccccc2)o1	4	14	5	-15	-6	-3
CCCC(=O)Nc1ccc(C(=O)N/N=C/c2ccc([N+](=O)[O-])o2)cc1	71*	83*	11	65*	27	48
COc1cccc(NC(=O)Nc2nc(-c3ccc(OC)c(OC)c3)cs2)c1	72*	38	33	71*	75	75*
CCCN1CCS(=O)(=O)N(Cc2cn(Cc3ccc(OC)cc3)nn2)C(C(=O)OC)C1 (stereo unspecified)	/	/	/	/	/	-3
CN(C)S(=O)(=O)c1cccc(C(=O)N/N=C\c2ccnc3ccccc23)c1	/	/	/	/	/	-5
N#CCC[C@@H]1CC[C@]2(CCCN(Cc3ccc(Br)cc3)C2)O1	/	/	/	/	/	15
NC(=O)NOCc1ccc(Cl)cc1Cl	12	18	-1	-7	-2	-15
C1=C(CCNc2ncnc3c2[nH]c2ccccc23)CCCC1	14	43	78*	-8	57	2
Cc1ccc(NC(=O)c2cnn(-c3ccccc3)c2C)cc1	-84	-184	-100	-110	-26	-9
C=CCNC(=O)N1CCC(c2nc3ccc(Cl)cc3[nH]2)CC1	/	/	/	/	/	12
CC1COCC(C)N1C1=C(Cl)C(=O)c2ccccc2C1=O (stereo unspecified)	-33	20	8	-9	96*	-26
CN1CCc2c(C#N)c(N3CCCCC3)nc(N3CCOCC3)c2C1	/	/	4	/	/	/
Cc1ccc(-n2nnc3c(SCC(=O)NCc4ccco4)ncnc32)cc1	-11	20	9	-5	-45	2
SMILES	SRC3 inh	NR5A2 inv ag	Gli-Sufu block	SRC1 inh	Shn3 3UTR inh	NCOA2 inhibitor
c1ccc(-c2ccc(-c3nc(-c4ccccn4)no3)cc2)cc1	66*	48	81*	56	83*	67*
Cc1cccc(N=Nc2ccc(O)c3ncccc23)c1	-22	-15	-2	-5	87*	-10
O=C(N/N=C/c1c(O)ccc2ccccc12)c1[nH]ncc1Br	67*	69	67*	24	81	5
Cc1cc(C(=O)Nc2ccc(Cl)cc2)n(-c2ccccc2)n1	-10	-21	2	-12	7	-23
Cc1nc(N/N=C/c2ccccn2)sc1C	/	/	58*	/	/	50
Cc1oc2c(c1C(=O)NCc1cccnc1)C(=O)c1ccccc1C2=O	/	/	80*	/	/	/
O=C(N/N=C/c1cccc2cccnc12)c1ccccc1O	-12	18	48	-30	92*	-78
O=c1c2ccccc2n(Cc2ccno2)n1[C@@H](Cc1ccccc1)Cn1cc(-c2ccc(-c3ccccc3)cc2)nn1	/	/	/	/	/	19
COc1ccc(CNc2ncc(-c3ccc(F)cc3)n2C)c2ccccc12	14	-15	56*	26	35	82*
O=C(Nc1ccc(Oc2ccccc2)cc1)C1CCN(c2c3c(nc4ncnn24)CCC3)CC1	13	10	70*	19	82	10
O=C(O)c1ccc(N/N=C/c2ccc3c(c2)OCO3)cc1	36	-28	48	16	60	56*
COc1ccc(C2CC(C(F)(F)F)n3nc(C(=O)O)c(Cl)c3N2)cc1OC (stereo unspecified)	13	-19	2	2	-6	1
CN1C(=O)c2cc(NC(=O)Nc3ccccc3)ccc2OC[C@H]2O[C@@H](CC(=O)NC3CCC3)CC[C@@H]21	/	/	/	/	/	-6
O=[N+]([O-])c1ccc(S(=O)Cc2ccccc2)c([N+](=O)[O-])c1 (stereo unspecified)	1	43	25	-4	95*	-26
CCN1C(=C(C#N)C#N)C=Cc2cc(C)ccc21	8	-9	1	-6	-17	-29
O=C(CN(CC1CCCO1)C(=O)CCC(=O)Nc1nccs1)NCC1CCCO1 (stereo unspecified)	-32	-14	-3	-21	12	-25
COc1ccc(/C=C/S(=O)(=O)NCCc2ccccc2)c(CNC(=O)OC(C)(C)C)c1	/	/	/	/	/	14
CCOC(=O)c1ccc(NC(=O)c2nc[nH]c2C(=O)NCCNC(=O)c2[nH]cnc2C(=O)Nc2ccc(C(=O)OCC)cc2)cc1	9	-9	13	-3	88*	-25
O=C(Nc1ccc(N2CCN(C(=O)c3ccco3)CC2)c(Cl)c1)c1cc2ccccc2o1	32	14	7	36	90*	45
CCc1ccc(/C=C2\SC(=S)N(CCCC(=O)Nc3ccccn3)C2=O)cc1	14	-2	35	9	36	57*
COc1ccc(/C=C/C(=O)c2ccc(C(=O)/C=C/c3ccc(OC)c(OC)c3)cc2)cc1OC	-8	7	3	-29	87*	0
Cc1ccccc1CN1CCN(CCCc2ccccc2)C(CCO)C1 (stereo unspecified)	2	8	30	4	6	16
O=C(N/N=C/c1c(O)ccc2ccccc12)c1cccc(C(F)(F)F)c1	74*	16	60*	70*	69	32
OCC1OC(n2cnc3c(NCc4ccco4)ncnc32)C(O)C1O (stereo unspecified)	63*	57	23	51	?	-11
